# Source: PubChem BioAssay AID651571 (The Scripps Research Institute Molecular Screening Center, 2012)
# Hit rate of the full screen: of about 1,500 compounds, about 1,300 (87%) were called active. Cut-off read from the data, not from the text of the source: active = inhibition above about 9%; inactive = the rest. The set was probably picked from earlier hits. The list is a sample of the results.
# Experiment: binders of anti-gp120 antibody PG9, confirmation, biochemical, TR-FRET (AID 651571)
# Settings: TR-FRET PG9 antibody binding, at 6.7 µM, stronger effect = higher value
row,SMILES,inhibition
1,CC(=O)c1sc2nc(SCC(=O)N3CCCCC3)[nH]c(=O)c2c1C,25.6% (active)
2,C=CCn1c(=NC(=O)c2ccc(S(=O)(=O)N3CCCC3)cc2)sc2cc(NC(C)=O)ccc21,29.4% (active)
3,Cc1nc(-c2ccccc2)sc1-c1nc(-c2ccccc2)ncc1S(=O)(=O)c1ccccc1,8.54% (inactive)
4,Cc1c(-c2ccccc2)nc(N)c(C#N)c1-c1cccs1,18.6% (active)
5,O=C(Nc1nnc(-c2ccccc2F)s1)c1ccccc1F,38.5% (active)
6,Cc1cc(Br)ccc1NC(=O)c1sc2ncn(CC(=O)N3CCN(c4ccccn4)CC3)c(=O)c2c1C,5.44% (inactive)
7,COC(=O)c1ccc(NC(=S)Nc2cccc(C)n2)cc1,11% (active)
8,CCn1nnc2cc(C(=O)Nc3ccc(C(=O)OC(C)C)cc3)ccc21,25.6% (active)
9,CCn1c(SCC(=O)Nc2cccc(F)c2)nnc1-c1cc2cc(Br)ccc2o1,40.1% (active)
10,COC(=O)C1=C(C)N(Cc2ccccc2C(F)(F)F)C(=NCc2ccc(OC)cc2)NC1c1cccc(C(F)(F)F)c1 (stereo not drawn),6.91% (inactive)
11,O=C(Oc1ccccc1)Oc1ccc2c(c1)oc(=O)c1ccccc12,46.9% (active)
12,CCOc1ccc(C(=O)COC(=O)c2ccc(-n3cnnn3)cc2)cc1,27.8% (active)
13,COc1ccc(-c2c(C)nn3c(N4CCC(C(=O)N5CCCCC5)CC4)cc(C)nc23)cc1OC,13.9% (active)
14,CCOC(=O)c1c(C)[nH]c(C(=O)OCC(=O)c2ccc(OC)cc2OC)c1C,45.1% (active)
15,CCCc1nc(SCC(=O)Nc2ccc(S(=O)(=O)N(C)C)cc2)c2ccccc2n1,34.5% (active)
16,O=C(COC(=O)c1ccc2c(c1)OCCO2)NCc1ccccc1Cl,29.8% (active)
17,COCCCNc1nc2c(-c3cccc(C)c3)nnn2c2ccc(Cl)cc12,19.2% (active)
18,CCOc1ccc2cc(C#N)c(SCC(=O)OC)nc2c1,48.4% (active)
19,Cc1nc2cc(NC(=O)CSc3nc4c(C)cccc4cc3C#N)ccc2s1,46.4% (active)
20,CCOc1cc2ccccc2cc1C(=O)Nc1ccccn1,12.1% (active)
21,N#Cc1c(N)nc2c3c(sc(=N)c2c1N)NC(=O)CC3c1ccccc1Cl (stereo not drawn),24.9% (active)

row,SMILES,inhibition
1,O=C(O)CCC(=O)Nc1nc2ccc([N+](=O)[O-])cc2s1,5.06% (inactive)
2,C=CCn1c(=NC(=O)c2cccs2)sc2cc(NC(C)=O)ccc21,9.74% (active)
3,O=C1COc2ccc(C(=O)COC(=O)c3ccccc3Cl)cc2N1,24.8% (active)
4,Cc1nc2nc(SCC(=O)c3ccccc3)[nH]c2cc1Br,28.4% (active)
5,O=C(NCc1ccc(Cl)cc1)c1cc2c(nc3sccn32)s1,17.8% (active)
6,C=CCOc1cccc(C2C(C(=O)c3ccc(C)o3)=C(O)C(=O)N2CCCn2ccnc2)c1 (stereo not drawn),19.4% (active)
7,Cc1ccc(-c2cc(C(=O)NCc3cn(C)nc3C)c3cc(Br)ccc3n2)cc1,18.5% (active)
8,Cn1c(=S)sc2ccc3ccccc3c21,11.9% (active)
9,COc1ccc(-c2csc(NC(=O)c3ccc(N4C(=O)CCC4=O)cc3)n2)cc1OC,15.2% (active)
10,COc1cccc(-c2ccc(C#N)c(SCC(=O)NCCc3ccc(Cl)cc3)n2)c1,7.22% (inactive)
11,Cc1cc(C)cc(NC(=O)C2CCCN(S(=O)(=O)c3ccc4[nH]c(=O)ccc4c3)C2)c1 (stereo not drawn),23.8% (active)
12,CC(=O)c1cc(C#N)c(SCC(=O)Nc2nccs2)nc1C,27.5% (active)
13,COc1ccc(CC(=O)Nc2ccc(-c3nnc(-c4ccccc4)o3)cc2)cc1,18.3% (active)
14,Fc1cc(F)c2nc(Nc3nc4c(F)cccc4s3)sc2c1,9.6% (active)
15,COc1cccc(-n2c(SCC(=O)c3c[nH]c4ccccc34)nc3ccccc3c2=O)c1,27% (active)
16,Cc1ccc(-n2ncc3c(=O)n(-c4ccc(C)c(C)c4)c(-c4ccco4)nc32)cc1,8.17% (inactive)
17,N#Cc1c(-c2cccs2)nc(SCC(=O)c2ccc(Br)cc2)[nH]c1=O,29.8% (active)
18,N#C/C=C1\Sc2ccccc2C(=O)N1CC(=O)N1CCN(S(=O)(=O)c2ccccc2)CC1,22.1% (active)
19,S=c1[nH]c2ccccc2c2ccccc12,14.6% (active)
20,CCCCNC(=O)CSc1nc2n[nH]c(C)c2c(=N)n1-c1cccc(Cl)c1C,38.3% (active)
21,CC(=O)c1sc(NC(=O)CCCOc2ccccc2C)nc1C,18.4% (active)

row,SMILES,inhibition
1,COc1ccc(Cl)cc1NC(=O)Cn1nc(-c2ccc(C)cc2)n(C)c1=S,12.2% (active)
2,CCOc1cccc(NC(=O)Cn2nc(-c3ccc4c(c3)OCCO4)ccc2=O)c1,14.5% (active)
3,COc1ccc(-n2nnnc2-c2nc3ccccc3s2)cc1,30.8% (active)
4,O=C(Nc1c(Br)cc2c(c1Br)Cc1cc([N+](=O)[O-])ccc1-2)C(Cl)Cl,51.1% (active)
5,N#Cc1ccccc1NC(=O)c1cccc(COc2ccc(Cl)cc2Cl)c1,15.1% (active)
6,O=C(C1=C(O)C(=O)N(Cc2ccccc2)C1c1ccco1)c1ccco1 (stereo not drawn),31.8% (active)
7,Cc1ccc(-n2c(SCC(=O)NCCC3=CCCCC3)nc3n[nH]c(C)c3c2=N)cc1Cl,22.1% (active)
8,O=C(O)CCCCCNc1ncnc2ccc(Br)cc12,28.1% (active)
9,O=C(Nc1cccc(S(=O)(=O)Nc2ccc(Cl)cc2)c1)c1ccc2c(c1)OCCO2,23.1% (active)
10,Cc1cccc(Nc2nc3c(S(=O)(=O)c4ccccc4)nnn3c3ccccc23)c1C,41.2% (active)
11,CC1(C)Cc2ccccc2-c2[nH]c(=S)[nH]c(=O)c21,9.89% (active)
12,CCc1ccc(NC(=O)CSc2nnc(-c3cnccn3)n2Cc2ccco2)cc1,22.4% (active)
13,O=C(N=C1SC2CS(=O)(=O)CC2N1Cc1ccccc1)c1ccccc1 (stereo not drawn),34.1% (active)
14,COc1cccc(NS(=O)(=O)c2ccc3[nH]cc(C(=O)NCCCOC(C)C)c(=O)c3c2)c1,18.6% (active)
15,COCCNC(=O)c1cc2c(Br)ccc(Br)c2nc1N,16.4% (active)
16,CCCOc1ccc(C2C(C(=O)c3ccc(C)o3)=C(O)C(=O)N2CCCn2ccnc2)cc1 (stereo not drawn),53% (active)
17,Cc1cc2c(cc1C)N1C(=O)c3cc4ccccc4cc3NC(=O)C1C(=O)N2 (stereo not drawn),12.3% (active)
18,O=C1C(=O)N(CCN2CCOCC2)C(c2cccc(Cl)c2)/C1=C(/O)c1ccc2c(c1)OCO2 (stereo not drawn),26.7% (active)
19,COc1ccc(CCNC(=O)CSc2nc(-c3ccc(OC)c(OC)c3)ccc2C#N)cc1,26% (active)
20,N#Cc1ccccc1Sc1ccccc1C(=O)OCC(=O)NC1CCCCC1,27.3% (active)
21,CC(C)OCCCNC(=O)c1cc(Sc2ccc(F)cc2)nc2ccccc12,25.9% (active)
